According to PubChem BioAssay (Tox21):
Records with an inconclusive call do not appear. Entries that show only a call come without a potency. Activity calls are given as the source filed them. Calls come from the whole dose curve; as a rule, active = well fitted cell-killing curve with a large enough effect in the repeat runs; inconclusive = weak or mixed curves, or effect the other way; inactive = flat fitted curve, though single readings scatter.

Experiments:
[1] = cAMP Responsive Elements (CRE) small molecule antagonists, cell-based qHTS assay: qHTS cell viability counter screen (AID 2060913); conditions: CRE-bla HEK293T viability, CellTiter-Glo luminescence, 5 h; series mostly up to 92.4 µM; note: nearly all actives have a fitted effect of over 40% in size
Method in brief: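 Steps: cells plated and held 18 hrs at 37 C/5% CO2; compounds and NKH477 (0.25 uM final) added; 3 hrs incubation; reporter substrate read; CellTiter-Glo added to measure cytotoxicity by luminescence.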

[2] = cAMP Responsive Elements (CRE) small molecule agonists, cell-based qHTS assay: qHTS cell viability counter screen (AID 2060914); conditions: CRE-bla HEK293T viability, CellTiter-Glo luminescence, 5 h; series mostly up to 92.4 µM;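 note: viability read after 3 h of compound exposure; nearly all actives have a fitted effect of over 50% in size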
Method in brief: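 CRE-bla HEK 293T cells, plated 18 h at 37 °C, were exposed to compounds for 3 h at 37 °C/5% CO2. Viability was then measured in the same wells by CellTiter-Glo luminescence after 30 min at room temperature.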

Row | SMILES | Potency [1] | Potency [2]
1 | Cc1ccc(-n2[nH]c(C)c(N=Nc3cccc(-c4cccc(C(=O)O)c4)c3O)c2=O)cc1C | inactive | inactive
2 | COc1ccc(NC(=O)CC(C)=O)cc1 | inactive | inactive
3 | CCCC1CCCC(=O)O1 (configuration not stated) | inactive | inactive
4 | CC1=CC[C@H](CC=O)C1(C)C | inactive | inactive
5 | Brc1nc2ccccc2s1 | inactive | inactive
6 | COC(=O)CCCCC(=O)O | inactive | inactive
7 | CC(C)(C)c1cc(CCC(=O)OCC(COC(=O)CCc2cc(C(C)(C)C)c(O)c(C(C)(C)C)c2)(COC(=O)CCc2cc(C(C)(C)C)c(O)c(C(C)(C)C)c2)COC(=O)CCc2cc(C(C)(C)C)c(O)c(C(C)(C)C)c2)cc(C(C)(C)C)c1O | inactive | inactive
8 | NCCCOCCOCCOCCCN | inactive | inactive
9 | CC/C=C\CCCCO | inactive | inactive
10 | OCCN1CCN(CCCN2c3ccccc3C=Cc3ccccc32)CC1 | inactive | inactive
11 | CCCCCCCOC(=O)CCC | inactive | inactive
